SMILES strings stand for the structures. Read-outs that look alike come from different tables or passages of the source.

What all share (parameters): species or system human, MV4-11 + K-562 + COLO205 + SK-N-BE2 + OVCAR-8
The test system of one assay is ATM. The settings on record: read-out: apparent Kd, compound concentrations: 100 nM and 1000 nM (sheet 'Samples'), n = 1.
For another assay, the system named is CDC7. The settings on record: read-out: apparent Kd; compound concentrations: 100 nM and 1000 nM (sheet 'Samples'), CATDS: 6.3073958864856297E-2; n = 1.
A further assay has as its system CDK16. The settings on record: read-out: apparent Kd; compound concentrations: 100 nM and 1000 nM (sheet 'Samples'), CATDS: 0.118346075913056; n = 1.
A further assay deals with CDK2. The settings on record: read-out: apparent Kd; compound concentrations: 100 nM and 1000 nM (sheet 'Samples'), CATDS: 0.141708067448752; n = 1.
The next assay deals with CDKL5. The settings on record: read-out: apparent Kd; compound concentrations: 100 nM and 1000 nM (sheet 'Samples'), CATDS: 6.5208173112241197E-2; n = 1.
In the next assay the test system is CLK2. The settings on record: read-out: apparent Kd; compound concentrations: 100 nM and 1000 nM (sheet 'Samples'), CATDS: 8.0907286547203805E-2; n = 1.
Another assay concerns CLK4. The settings on record: read-out: apparent Kd; compound concentrations: 100 nM and 1000 nM (sheet 'Samples'), CATDS: 8.1638299421732605E-2; n = 1.
Another assay deals with CSNK2A1;CSNK2A3. The settings on record: read-out: apparent Kd; compound concentrations: 100 nM and 1000 nM (sheet 'Samples'), CATDS: 6.6778954653333403E-2; n = 1.
A further assay concerns CSNK2A2. The settings on record: read-out: apparent Kd; compound concentrations: 100 nM and 1000 nM (sheet 'Samples'), CATDS: 7.8455201722788401E-2; n = 1.
A further assay deals with GSK3A. The settings on record: read-out: apparent Kd; compound concentrations: 100 nM and 1000 nM (sheet 'Samples'), CATDS: 7.3699312386452706E-2; n = 1.
In another assay the test system is GSK3B. The settings on record: read-out: apparent Kd; compound concentrations: 100 nM and 1000 nM (sheet 'Samples'), CATDS: 7.1527025569737807E-2; n = 1.
In another assay the test system is ICK. The settings on record: read-out: apparent Kd; compound concentrations: 100 nM and 1000 nM (sheet 'Samples'), CATDS: 7.9134779366863195E-2; n = 1.
A further assay deals with CDC42BPG. The settings on record: read-out: apparent Kd; compound concentrations: 100 nM and 1000 nM (sheet 'Samples'), CATDS: 9.9527078318265502E-2; n = 1.
In the next assay the test system is DCTPP1. The settings on record: read-out: apparent Kd; compound concentrations: 100 nM and 1000 nM (sheet 'Samples'), CATDS: 8.8490675480642905E-2; n = 1.
The next assay has as its system DDR2. The settings on record: read-out: apparent Kd; compound concentrations: 100 nM and 1000 nM (sheet 'Samples'), CATDS: 8.0656162840652496E-2; n = 1.
The next assay has as its system FLT3. The settings on record: read-out: apparent Kd; compound concentrations: 100 nM and 1000 nM (sheet 'Samples'), CATDS: 8.7421379442902306E-2; n = 1.
In the next assay the test system is IRAK4. The settings on record: read-out: apparent Kd; compound concentrations: 100 nM and 1000 nM (sheet 'Samples'), CATDS: 7.99000406569913E-2; n = 1.
The subject of a further assay is MYLK3. The settings on record: read-out: apparent Kd; compound concentrations: 100 nM and 1000 nM (sheet 'Samples'), CATDS: 0.35041871443296002; n = 1.
The next assay concerns PIM2. The settings on record: read-out: apparent Kd; compound concentrations: 100 nM and 1000 nM (sheet 'Samples'), CATDS: 8.1354023438197698E-2; n = 1.
Another assay relates to PRKAG1. The settings on record: read-out: apparent Kd; compound concentrations: 100 nM and 1000 nM (sheet 'Samples'), CATDS: 8.6524001120503097E-2; n = 1.
Another assay concerns TNIK. The settings on record: read-out: apparent Kd; compound concentrations: 100 nM and 1000 nM (sheet 'Samples'), CATDS: 9.2286016750468006E-2; n = 1.
A further assay deals with ATR. The settings on record: read-out: apparent Kd; compound concentrations: 100 nM and 1000 nM (sheet 'Samples'), CATDS: 8.9801947735964505E-2; n = 1.
The next assay relates to T1, DJA1.
T1 construct: gene DNAJA1
The settings on record: read-out: apparent Kd; compound concentrations: 100 nM and 1000 nM (sheet 'Samples'), CATDS: 8.0242865429316204E-2; n = 1.

A further assay deals with MTOR. The settings on record: read-out: apparent Kd; compound concentrations: 100 nM and 1000 nM (sheet 'Samples'), CATDS: 0.10171258605148099; n = 1.
The test system of another assay is NLK. The settings on record: read-out: apparent Kd; compound concentrations: 100 nM and 1000 nM (sheet 'Samples'), CATDS: 7.3825275535159302E-2; n = 1.
The next assay deals with PIK3C2A. The settings on record: read-out: apparent Kd; compound concentrations: 100 nM and 1000 nM (sheet 'Samples'), CATDS: 6.5272193721358701E-2; n = 1.
The next assay concerns PIK3CA. The settings on record: read-out: apparent Kd; compound concentrations: 100 nM and 1000 nM (sheet 'Samples'), CATDS: 0.22105458504596001; n = 1.
For the next assay, the system named is PRKAG2. The settings on record: read-out: apparent Kd; compound concentrations: 100 nM and 1000 nM (sheet 'Samples'), CATDS: 7.5904360676084706E-2; n = 1.
The subject of another assay is PTK6. The settings on record: read-out: apparent Kd; compound concentrations: 100 nM and 1000 nM (sheet 'Samples'), CATDS: 7.5402432247591605E-2; n = 1.
Another assay deals with RAB14. The settings on record: read-out: apparent Kd; compound concentrations: 100 nM and 1000 nM (sheet 'Samples'), CATDS: 6.8441155991484606E-2; n = 1.
The subject of a further assay is STK16. The settings on record: read-out: apparent Kd; compound concentrations: 100 nM and 1000 nM (sheet 'Samples'), CATDS: 0.118413696953623; n = 1.

With `NS(=O)(=O)c1ccc(N/N=C2\C(=O)Nc3ccc(C(=O)NCCCn4ccnc4)cc32)cc1` [GW290597X], the potency estimated from few doses in the assay with ATM (CATDS: 0.20887249405767599) is 232 nM; in the assay on CDC7 it was 2220 nM; with CDK16, 550 nM; with CDK2 it was 409 nM; in the assay on CDKL5, 2010 nM; in the assay on CLK2, 1150 nM. The potency estimated from few doses in the assay with CLK4 was 1130 nM; with CSNK2A1;CSNK2A3 it was 1870 nM; in the assay with CSNK2A2 it was 1240 nM; in the assay with GSK3A, 1440 nM; in the assay on GSK3B, 1550 nM; in the assay with ICK it was 1210 nM.
With `NS(=O)(=O)c1cccc(N/C=C2\C(=O)Nc3ccccc32)c1` [GW275616X], the potency estimated from few doses with ATM (CATDS: 0.21008347624398099) was 294 nM; with CDC42BPG, 1200 nM; in the assay on DCTPP1 it was 1600 nM; in the assay on DDR2 it was 2060 nM; in the assay with FLT3, 1650 nM; in the assay on IRAK4, 2110 nM. Further, the potency estimated from few doses in the assay with MYLK3 was 137 nM; in the assay on PIM2 it was 2010 nM; in the assay on PRKAG1, 1690 nM; in the assay on TNIK, 1440 nM.
As to `Fc1ccc(-c2ncn(CCCN3CCOCC3)c2-c2ccccn2)cc1` [SB-211742], the potency estimated from few doses is 181 nM in the assay with ATM (CATDS: 0.213303269988698); 854 nM in the assay with ATR; 1130 nM with DJA1; 648 nM with MTOR; 1420 nM in the assay with NLK; 2110 nM in the assay with PIK3C2A. The potency estimated from few doses is 172 nM with PIK3CA; 1310 nM with PRKAG2; 1330 nM with PTK6; 1790 nM with RAB14; 479 nM in the assay with STK16.

(Values after paper PMC11062922 (Nature Chemical Biology, 2023).)
